Measurements: PubChem BioAssay (NCI)
This is part of a sample that, as a whole, favours compounds with a hit. Of some 79,000 tested, about 15% had one in any assay. Unmarked numbers belong to inactive results. The source made the active and inactive calls. Rule as the data show it: active = growth inhibition above about 70%; inactive = the rest.

Assays:
[1] = NCI Yeast Anticancer Drug Screen. Data for the rad52 strain (AID 147);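 also: 0% = growth of vehicle-treated control cultures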; details: S. cerevisiae rad52 mutant growth inhibition, active compounds read high
How it was run: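 The repair-mutant yeast strain was incubated with compounds, then growth was read and inhibition derived relative to vehicle.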

[2] = NCI Yeast Anticancer Drug Screen. Data for the wt1 strain (AID 149);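 also: 0% = growth of vehicle-treated wt1 cultures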; details: S. cerevisiae wt1 strain (SPY 50644) growth inhibition, active compounds read high
How it was run: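 wt1 yeast, compound-treated; % growth inhibition vs vehicle control.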

[3] = NCI Yeast Anticancer Drug Screen. Data for the rad50EPP+ strain (AID 151);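 also: 0% = growth of vehicle-treated control cultures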; details: S. cerevisiae rad50 mutant strain, active compounds read high
How it was run: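 Vehicle-normalised growth inhibition; rad50EPP+ yeast strain, altered in DNA damage repair, compound-treated.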

[4] = NCI Yeast Anticancer Drug Screen. Data for the mgt1 strain (AID 153); details: S. cerevisiae mgt1 mutant growth inhibition, active compounds read high
How it was run: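 Vehicle-normalized growth inhibition is determined in mgt1 yeast, a strain selected for a defined alteration in DNA repair or cell cycle control.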

[5] = NCI Yeast Anticancer Drug Screen. Data for the rad50 strain (AID 155);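 also: 0% = growth of vehicle-only cultures of the same strain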; details: S. cerevisiae rad50 strain growth inhibition, active compounds read high
How it was run: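 Genetically altered yeast (DNA repair pathway); compound treatment; growth inhibition vs vehicle ctrl.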

[6] = NCI Yeast Anticancer Drug Screen. Data for the mec2-1 strain (AID 157); details: S. cerevisiae mec2-1 strain, active compounds read high
How it was run: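 Mutant yeast (mec2-1) grown with compound; growth inhibition relative to vehicle control reported.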

[7] = NCI Yeast Anticancer Drug Screen. Data for the rad14 strain (AID 159);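 also: 0% = growth of vehicle-treated control cultures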; details: S. cerevisiae rad14 strain growth inhibition, active compounds read high
How it was run: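 Test compounds were applied to a repair-deficient yeast strain. Its growth was then compared with that of cultures given vehicle alone, and inhibition was expressed relative to those controls.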

[8] = NCI Yeast Anticancer Drug Screen. Data for the sgs1 mgt1 strain (AID 161);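 also: 0% = growth of cultures given vehicle only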; details: S. cerevisiae sgs1 mgt1 strain, active compounds read high
How it was run: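 Compounds are added to genetically altered yeast, and growth is compared with cultures given vehicle alone to give percent inhibition.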

[9] = NCI Yeast Anticancer Drug Screen. Data for the CLN2oe strain (AID 163);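 also: 0% = growth of vehicle-only control cultures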; details: S. cerevisiae CLN2oe strain, active compounds read high
How it was run: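 Compounds are applied to yeast harbouring a defined cell-cycle control change; reduced growth compared with vehicle-treated controls gives the value.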

[10] = NCI Yeast Anticancer Drug Screen. Data for the cln2 rad14 strain (AID 165);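 also: 0% = growth equal to vehicle treated cultures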; details: S. cerevisiae cln2 rad14 strain, active compounds read high
How it was run: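 Readout is yeast growth inhibition versus vehicle-treated controls, using a strain with cln2 and rad14 alterations exposed to compound.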

[11] = NCI Yeast Anticancer Drug Screen. Data for the bub3 strain (AID 167); details: S. cerevisiae bub3 mutant strain, active compounds read high
How it was run: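 Yeast carrying a defined mutation is treated with each compound, and growth is compared with that of vehicle-exposed cells to give inhibition.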

[12] = NCI Yeast Anticancer Drug Screen. Data for the wt2 strain (AID 169);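 also: 0% = growth of vehicle-treated yeast cultures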; details: S. cerevisiae wt2 strain growth inhibition, active compounds read high
How it was run: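 Against vehicle-treated controls, the growth of yeast exposed to each compound was compared, and the inhibition was recorded.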

[13] = NCI Yeast Anticancer Drug Screen. Data for the mlh1 strain (AID 171);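 also: 0% = growth of vehicle-treated control cultures of the same strain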; details: S. cerevisiae mlh1 strain growth inhibition, active compounds read high
How it was run: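 Measured: yeast growth. Reference: vehicle-treated controls. Organism: strain with a defined alteration affecting DNA damage repair or cell cycle control, treated with compound.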

[14] = NCI Yeast Anticancer Drug Screen. Data for the sgs1 strain (AID 173);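 also: 0% = growth of vehicle-only control cultures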; details: S. cerevisiae sgs1 mutant, active compounds read high
How it was run: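 Each compound was added to cultures of the altered yeast strain. Growth was recorded, and inhibition was derived by comparison with vehicle controls.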

[15] = NCI Yeast Anticancer Drug Screen. Data for the mlh1 rad18 strain (AID 175); details: S. cerevisiae mlh1 rad18 strain growth inhibition, active compounds read high
How it was run: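 Genetically defined yeast (DNA repair-deficient) exposed to compounds; growth inhibition determined relative to vehicle.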

[16] = NCI Yeast Anticancer Drug Screen. Data for the rad18 strain (AID 177); details: S. cerevisiae rad18 mutant growth inhibition, active compounds read high
How it was run: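 Vehicle-treated cultures served as the baseline for scoring compound-induced growth inhibition in DNA-repair-mutant yeast.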

[17] = at 5.0 µM (retest, dose inferred, filed as 0.5)
[18] = at 50.0 µM (retest, dose inferred, filed as 5.0)

## C#CCCCc1ccccc1
[1]; at 1.2 µM
  growth inhibition: -67%
[1]; at 3.7 µM
  growth inhibition: -68%
[1]; at 11.0 µM
  growth inhibition: -68%
[1]; at 33.0 µM
  growth inhibition: -43%
[1]; at 100.0 µM
  growth inhibition: 66%
[2]; at 1.2 µM
  growth inhibition: -29%
[2]; at 3.7 µM
  growth inhibition: -24%
[2]; at 11.0 µM
  growth inhibition: -28%
[2]; at 33.0 µM
  growth inhibition: -9%
[2]; at 100.0 µM
  growth inhibition: 57%
[3]; at 1.2 µM
  growth inhibition: -65%
[3]; at 3.7 µM
  growth inhibition: -72%
[3]; at 11.0 µM
  growth inhibition: -55%
[3]; at 33.0 µM
  growth inhibition: 23%
[3]; at 100.0 µM
  growth inhibition: 67%
[4]; at 1.2 µM
  growth inhibition: -19%
[4]; at 3.7 µM
  growth inhibition: -14%
[4]; at 11.0 µM
  growth inhibition: -7%
[4]; at 33.0 µM
  growth inhibition: 16%
[4]; at 100.0 µM
  growth inhibition: 91% (active)
[5]; at 1.2 µM
  growth inhibition: -48%
[5]; at 3.7 µM
  growth inhibition: -45%
[5]; [17]
  growth inhibition: -13%
[5]; at 11.0 µM
  growth inhibition: -36%
[5]; at 33.0 µM
  growth inhibition: -24%
[5]; [18]
  growth inhibition: 37%
[5]; at 50.0 µM
  growth inhibition: 24.1%
[5]; at 100.0 µM
  growth inhibition: 65%
[6]; at 1.2 µM
  growth inhibition: -21%
[6]; at 3.7 µM
  growth inhibition: -12%
[6]; [17]
  growth inhibition: -13%
[6]; at 11.0 µM
  growth inhibition: -41%
[6]; at 33.0 µM
  growth inhibition: 31%
[6]; [18]
  growth inhibition: 18%
[6]; at 50.0 µM
  growth inhibition: 47.4%
[6]; at 100.0 µM
  growth inhibition: 98% (active)
[7]; at 1.2 µM
  growth inhibition: -36%
[7]; at 3.7 µM
  growth inhibition: -39%
[7]; at 11.0 µM
  growth inhibition: -31%
[7]; at 33.0 µM
  growth inhibition: -17%
[7]; at 100.0 µM
  growth inhibition: 94% (active)
[8]; [17]
  growth inhibition: -9%
[8]; [18]
  growth inhibition: 15%
[8]; at 50.0 µM
  growth inhibition: 63.6%
[9]; at 1.2 µM
  growth inhibition: -7%
[9]; at 3.7 µM
  growth inhibition: -5%
[9]; at 11.0 µM
  growth inhibition: 4%
[9]; at 33.0 µM
  growth inhibition: 2%
[9]; at 100.0 µM
  growth inhibition: 73% (active)
[10]; [17]
  growth inhibition: 17%
[10]; [18]
  growth inhibition: 37%
[10]; at 50.0 µM
  growth inhibition: 18.1%
[11]; at 1.2 µM
  growth inhibition: -31%
[11]; at 3.7 µM
  growth inhibition: -33%
[11]; [17]
  growth inhibition: 0%
[11]; at 11.0 µM
  growth inhibition: -25%
[11]; at 33.0 µM
  growth inhibition: 2%
[11]; [18]
  growth inhibition: 79% (active)
[11]; at 50.0 µM
  growth inhibition: 39.9%
[11]; at 100.0 µM
  growth inhibition: 97% (active)
[12]; at 1.2 µM
  growth inhibition: -52%
[12]; at 3.7 µM
  growth inhibition: -55%
[12]; at 11.0 µM
  growth inhibition: -54%
[12]; at 33.0 µM
  growth inhibition: -31%
[12]; at 100.0 µM
  growth inhibition: 14%
[13]; at 1.2 µM
  growth inhibition: -20%
[13]; at 3.7 µM
  growth inhibition: -22%
[13]; at 11.0 µM
  growth inhibition: -26%
[13]; at 33.0 µM
  growth inhibition: 19%
[13]; at 100.0 µM
  growth inhibition: 98% (active)
[14]; at 1.2 µM
  growth inhibition: -48%
[14]; at 3.7 µM
  growth inhibition: -61%
[14]; at 11.0 µM
  growth inhibition: -56%
[14]; at 33.0 µM
  growth inhibition: -12%
[14]; at 100.0 µM
  growth inhibition: 89% (active)
[15]; [17]
  growth inhibition: 15%
[15]; [18]
  growth inhibition: 70% (active)
[15]; at 50.0 µM
  growth inhibition: 26.7%
[16]; at 1.2 µM
  growth inhibition: -56%
[16]; at 3.7 µM
  growth inhibition: -49%
[16]; at 11.0 µM
  growth inhibition: -58%
[16]; at 33.0 µM
  growth inhibition: -28%
[16]; at 100.0 µM
  growth inhibition: 65%
